Measured values reported in ChEMBL document CHEMBL4513216, “Probing the Open Global Health Chemical Diversity Library for Multistage-Active Starting Points for Next-Generation Antimalarials” (ACS Infect Dis, 2020).
The whole screen tested about 69,000 compounds, of which about 8,600 (12%) showed an effect of 50% or more. For the sample, strong results were picked, then their nearest neighbours and some compounds at random.

Test system: Plasmodium berghei
Assay: Screen against P. berghei liver stage (PbLuc), transformed with Luciferase, at 10uM
Type: functional, HepG2
Conditions: tested at 10 uM

Going from `Cc1sc(CN)nc1-c1ccc(Cl)cc1` to `Cc1ccc(-n2nc3n(c2=O)CCN(C(=O)c2ccc(Cl)cc2)C3)cc1`, the INHIBITION rises from 5.11% to 15.9%.

First: CCc1cc(-c2cc[nH]n2)nc(N2CCCC2)n1
Second: CCc1cc(N2CCC(NCCc3ccc(C)o3)CC2)nc(C)n1
The INHIBITION of the first is lower: 14.6% for the first, 21.3% for the second.

First: Cn1cc([C@@H]2CN(S(=O)(=O)c3cccs3)C[C@H]2N)c2ccncc21
Second: CCCn1ccnc1-c1cccc(NC(=O)[C@H]2CCC(=O)N2)c1
The INHIBITION of the first is higher: 41.9% for the first, 24.3% for the second.

Going from `Cc1c(CC(=O)N2CCSCC2)nnn1-c1cccc(Cl)c1` to `CN(C)C(=O)CN1CCC(c2cncc(-c3cccc(Cl)c3)n2)CC1`, the INHIBITION falls from 3.46% to 0.301%.

First: O=C(CC1CCCC1)N1CCC2(CC1)[C@H](O)C[C@@H]2O
Second: Cc1ccc2c(n1)N(CCn1cccn1)CCN(C(=O)CC1CC1)C2
The INHIBITION of the first is higher: 33.4% for the first, -1.64% for the second.

Going from `CN(Cc1ccco1)C(=O)CN1CCCC1Cn1cncn1` (configuration not stated) to `Cc1noc(C)c1-c1cccc(CC2CCN(C(=O)CN)C2)n1` (configuration not stated), the INHIBITION rises from -4.16% to 36.7%.

First: Cc1cnn(C2CCCN(C(=O)c3cn4ccccc4n3)C2)c1 (configuration not stated)
Second: Cc1cnc(C(=O)N2CCCC(Cn3cc(C4CC4)nn3)C2)cn1 (configuration not stated)
The INHIBITION of the first is higher: 22.3% for the first, -66.7% for the second.

Going from `COc1ccnc(N2CCN(C(=O)Cc3csc(C)n3)CC2)n1` to `Cc1cc2c(=O)n3c(nc2s1)CCN(C(=O)c1ccnn1C)CC3`, the INHIBITION rises from -55.4% to -16.5%.

Going from `CCOc1ccccc1CNCC1CCN(CC(C)O)CC1` (configuration not stated) to `CCOC1CCN(C(=O)NCCc2ccn(-c3ccccc3)n2)CC1`, the INHIBITION falls from 28.7% to -10.1%.

Compared with `CCN(CC)C(=O)Nc1cccc(Oc2ccccn2)c1`, `CC(C)NC(=O)N(C)C(c1cccc(F)c1)c1ccccn1` (configuration not stated) is lower in INHIBITION: 20% for the first, -132% for the second.

Going from `Cc1nc(C2CCCN(C(=O)c3ccc(N4CCCC4)nn3)C2)no1` (configuration not stated) to `C1CC(c2nnc(CN3CCCC3c3noc(C4CC4)n3)o2)C1` (configuration not stated), the INHIBITION rises from -19.4% to -7.13%.

First: CCn1cc(-n2cc3nc(N(C)C)[nH]cc-3c2=O)cn1
Second: Cc1c[nH]c(CN2CCCn3nc(CNS(C)(=O)=O)cc3C2)n1
The INHIBITION of the first is lower: -13% for the first, 66.6% for the second.

First: Cc1occc1C(=O)N1Cc2nccn2CC(CN2CCCC2)C1 (configuration not stated)
Second: Cc1noc(C)c1CC(=O)N1CCCC(Cn2ccnc2C)C1 (configuration not stated)
The INHIBITION of the first is lower: 31.2% for the first, 44.7% for the second.

Going from `CCc1nnc(CN(CC)C(=O)C(C)n2ccnc2C(C)C)o1` (configuration not stated) to `CCc1noc(CN(CCS(C)(=O)=O)C(C)(C)C)n1`, the INHIBITION falls from 30.3% to -37.1%.

First: Cc1cc2c(=O)n3c(nc2s1)CCN(C(=O)c1c(C)noc1C)CC3
Second: Cc1nc(C)c(C(=O)N2CCc3nc4sc(C)cc4c(=O)n3CC2)o1
The INHIBITION of the first is higher: 41.2% for the first, -12.9% for the second.

First: Cc1cc2c(=O)n3c(nc2s1)CCN(C(=O)c1scnc1C)CC3
Second: Cc1cc2c(=O)n3c(nc2s1)CCN(C(=O)c1sc(C)nc1C)CC3
The INHIBITION of the first is lower: 40.9% for the first, 80.9% for the second.

Going from `Cc1cc(C(=O)N2CCc3nc4sc(C)cc4c(=O)n3CC2)on1` to `Cc1ccc(C(=O)N2CCCC(Cn3cc(C(C)(C)N)nn3)C2)s1` (configuration not stated), the INHIBITION rises from 53.2% to 64%.

First: CCn1cnnc1CNC(=O)N1CCN(Cc2ccsc2)CC1
Second: Cc1ccc(S(=O)(=O)N2CCN(CCC(N)=O)CC2)s1
The INHIBITION of the first is lower: -63.3% for the first, 38.8% for the second.

Compared with `CCN1Cc2ccccc2CC2(CCN(C(=O)N(C)C)CC2)C1=O`, `CC[C@@H]1N(Cc2ccc(C)s2)CCC[C@]12CCC(=O)N2C` is lower in INHIBITION: 36.5% for the first, -24.5% for the second.

Compared with `CCCn1ccnc1-c1cccc(NC2CCOC2)c1` (configuration not stated), `CCCn1ccnc1-c1cccc(NC(=O)C2CCCOC2)c1` (configuration not stated) is higher in INHIBITION: 33.4% for the first, 55% for the second.

First: c1coc(CN2CCC3(CC2)COCCN(CCN2CCCC2)C3)c1
Second: O=C1CC2(CCN(c3nncs3)C2)CN1c1ccc2c(c1)OCCO2 (configuration not stated)
The INHIBITION of the first is higher: 0.923% for the first, -7.29% for the second.

Going from `O=C(N[C@@H]1CCC[C@@H](N2CCOCC2)[C@@H]1O)c1cnn2cccnc12` to `Cc1ccc(-c2cc(CNC(=O)N3CCC(O)CC3)on2)cc1`, the INHIBITION rises from -32.2% to -25.8%.

Going from `Cc1cc(CNC(=O)NC(C)c2ccncc2)no1` (configuration not stated) to `Cc1cc(CNC(=O)c2cc(NC(=O)C(C)C)ccc2Cl)no1`, the INHIBITION rises from 11.8% to 68.3%.

First: CCc1cc(CNC(=O)c2cc(NC(=O)C(C)C)ccc2Cl)[nH]n1
Second: CCC(C)N(Cc1sccc1C)C(=O)c1ccc(S(C)(=O)=O)cc1 (configuration not stated)
The INHIBITION of the first is higher: 21.2% for the first, 20.3% for the second.

First: NC(=O)c1cnn2c1NCC(CNCCCc1ccccc1)C2 (configuration not stated)
Second: NC(=O)c1cc(C2CCCN(C(=O)CCc3ccccn3)C2)n[nH]1 (configuration not stated)
The INHIBITION of the first is higher: 6.35% for the first, -19.9% for the second.

Compared with `O=C(CSCc1ccncc1)NCc1csc(Br)c1`, `Cc1cc(C)n(Cc2ccc(C(=O)N3CCOCC3(C)C)cc2)n1` is lower in INHIBITION: 43.2% for the first, 27.9% for the second.

Going from `Cc1cc(NCc2cc3n(n2)CCCN(S(C)(=O)=O)C3)ncn1` to `Cc1nccc(NCc2cc3n(n2)CCCN(S(C)(=O)=O)C3)n1`, the INHIBITION rises from -9.86% to 24.9%.

First: CS(=O)(=O)N1CCCn2nc(CNc3ncccn3)cc2C1
Second: CS(=O)(=O)N1CCCn2nc(CNc3cc(C#N)ccn3)cc2C1
The INHIBITION of the first is higher: 34.9% for the first, 23% for the second.

Compared with `CCc1cc(NCc2cc3n(n2)CCCN(S(C)(=O)=O)C3)nc(C)n1`, `CC(=O)c1ccc(NCc2cc3n(n2)CCCN(S(C)(=O)=O)C3)nc1` is lower in INHIBITION: 53% for the first, 50.3% for the second.

Going from `Cc1cc(F)cc(CN2CCCn3nc(CNS(C)(=O)=O)cc3C2)c1` to `CS(=O)(=O)NCc1cc2n(n1)CCCN(Cc1nc3ccccc3[nH]1)C2`, the INHIBITION falls from 24.9% to 20.1%.

Compared with `COCC1c2c(cnn2C)CCN1Cc1ccc(F)cc1` (configuration not stated), `CN1CCC(NCC(O)c2cccc(OCc3ccccc3)c2)CC1` (configuration not stated) is lower in INHIBITION: 21.6% for the first, 14.9% for the second.

Compared with `COCCn1ccc2ccc(C(=O)N3CCN(C(C)=O)CC3)cc21`, `CCc1nnc2ccc(N3CCN(S(=O)(=O)c4ccc(C)s4)CC3)nn12` is lower in INHIBITION: 10.5% for the first, 10.1% for the second.

Compared with `Cc1ccc(S(=O)(=O)N2CCC(Cn3cc(C(C)(C)N)nn3)CC2)s1`, `CC1=C(C(=O)N2CCCC(Cn3cc(CO)nn3)C2)OCCO1` (configuration not stated) is lower in INHIBITION: 61.8% for the first, 13% for the second.

Going from `N#CC1(NC(=O)c2ccc(-c3nc(C4CC4)n[nH]3)cc2)CCC1` to `Cn1nnnc1SCCNC1CCN(c2ccc3c(c2)OCO3)CC1`, the INHIBITION rises from 28.8% to 65%.

Compared with `CCc1c(C)nc(C)nc1N1CCC(NCCSc2nnnn2C)CC1`, `CCc1cc(N2CCC(NCCSc3nnnn3C)CC2)nc(C)n1` is higher in INHIBITION: 36.2% for the first, 61.8% for the second.

First: Cn1nnnc1SCc1cc2c(cc1Cl)OCO2
Second: Cc1cc(C)nc(N2CCC(NCCSc3nnnn3C)CC2)n1
The INHIBITION of the first is lower: 25.2% for the first, 35.1% for the second.
